Assay results reported in PubChem BioAssay.
Active and inactive are the calls of the source.

Assays:
[1] = test system: Plasmodium falciparum Sir2 (PF13_0152, Sir2A); experiment: Plasmodium falciparum Sir2A binding compounds – biochemical, small-molecule microarray, 635 nm fluorescence, primary screen (AID 1098); conditions: fluorescence 635 nm, higher = more signal;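 also: score merges spot fluorescence intensity with its signal-to-noise ratio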
[2] = probe aDKK1 binding to arrayed compounds – biochemical, biotinylated probe, 635/667 nm fluorescence, primary screen (AID 1099); conditions: small-molecule microarray, higher = more signal;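 also: score merges 667nm spot fluorescence with signal to noise across triplicate slides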
[3] = probe aCHRDL2 binding to arrayed compounds – biochemical, biotinylated probe, 635/667 nm fluorescence, primary screen (AID 1100); conditions: small-molecule microarray, higher = more signal
[4] = change in splice reporter luminescence, either direction, cell-based, HEK293, spliceosome inhibition project, primary screen (AID 1101); conditions: HEK293 splicing luciferase reporter, 24 h, higher = more signal, called active from +8 up or from −8 down;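 also: HEK293 cells carrying a splicing-competent luciferase reporter gene; test concentration not given here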
[5] = molecular target: Fibroblast growth factor 10 (Homo sapiens) (UniProt O15520); experiment: compounds binding fibroblast growth factor 10 – biochemical, small-molecule microarray, 635 nm fluorescence, primary screen (AID 1102); conditions: FGF10 binding, fluorescence 635 nm, higher = more signal
Fibroblast growth factor 10 (Homo sapiens), sequence (O15520 whole entry, looked up): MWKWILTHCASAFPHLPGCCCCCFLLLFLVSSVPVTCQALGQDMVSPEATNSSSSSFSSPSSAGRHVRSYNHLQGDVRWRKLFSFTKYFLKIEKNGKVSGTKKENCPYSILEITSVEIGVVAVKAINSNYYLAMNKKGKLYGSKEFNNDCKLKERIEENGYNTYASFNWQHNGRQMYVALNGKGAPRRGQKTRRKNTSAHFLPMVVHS

[6] = test system: glycogen synthase kinase-3 (GSK3A per assay name; protocol says GSK3B); experiment: compounds binding glycogen synthase kinase-3 – biochemical, small-molecule microarray, 635 nm fluorescence, GSK3A, primary screen (AID 1103); conditions: fluorescence 635 nm, higher = more signal; also: the record names both GSK3A and GSK3B
[7] = molecular target: Epidermal growth factor receptor (Homo sapiens) (UniProt P00533); experiment: compounds binding epidermal growth factor receptor – biochemical, small-molecule microarray, 635 nm fluorescence, primary screen (AID 1104); conditions: EGFR binding, higher = more signal;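 also: score merges 667 nm emission intensity with spot signal to noise over triplicate slides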
Epidermal growth factor receptor (Homo sapiens), sequence (P00533 whole entry, looked up): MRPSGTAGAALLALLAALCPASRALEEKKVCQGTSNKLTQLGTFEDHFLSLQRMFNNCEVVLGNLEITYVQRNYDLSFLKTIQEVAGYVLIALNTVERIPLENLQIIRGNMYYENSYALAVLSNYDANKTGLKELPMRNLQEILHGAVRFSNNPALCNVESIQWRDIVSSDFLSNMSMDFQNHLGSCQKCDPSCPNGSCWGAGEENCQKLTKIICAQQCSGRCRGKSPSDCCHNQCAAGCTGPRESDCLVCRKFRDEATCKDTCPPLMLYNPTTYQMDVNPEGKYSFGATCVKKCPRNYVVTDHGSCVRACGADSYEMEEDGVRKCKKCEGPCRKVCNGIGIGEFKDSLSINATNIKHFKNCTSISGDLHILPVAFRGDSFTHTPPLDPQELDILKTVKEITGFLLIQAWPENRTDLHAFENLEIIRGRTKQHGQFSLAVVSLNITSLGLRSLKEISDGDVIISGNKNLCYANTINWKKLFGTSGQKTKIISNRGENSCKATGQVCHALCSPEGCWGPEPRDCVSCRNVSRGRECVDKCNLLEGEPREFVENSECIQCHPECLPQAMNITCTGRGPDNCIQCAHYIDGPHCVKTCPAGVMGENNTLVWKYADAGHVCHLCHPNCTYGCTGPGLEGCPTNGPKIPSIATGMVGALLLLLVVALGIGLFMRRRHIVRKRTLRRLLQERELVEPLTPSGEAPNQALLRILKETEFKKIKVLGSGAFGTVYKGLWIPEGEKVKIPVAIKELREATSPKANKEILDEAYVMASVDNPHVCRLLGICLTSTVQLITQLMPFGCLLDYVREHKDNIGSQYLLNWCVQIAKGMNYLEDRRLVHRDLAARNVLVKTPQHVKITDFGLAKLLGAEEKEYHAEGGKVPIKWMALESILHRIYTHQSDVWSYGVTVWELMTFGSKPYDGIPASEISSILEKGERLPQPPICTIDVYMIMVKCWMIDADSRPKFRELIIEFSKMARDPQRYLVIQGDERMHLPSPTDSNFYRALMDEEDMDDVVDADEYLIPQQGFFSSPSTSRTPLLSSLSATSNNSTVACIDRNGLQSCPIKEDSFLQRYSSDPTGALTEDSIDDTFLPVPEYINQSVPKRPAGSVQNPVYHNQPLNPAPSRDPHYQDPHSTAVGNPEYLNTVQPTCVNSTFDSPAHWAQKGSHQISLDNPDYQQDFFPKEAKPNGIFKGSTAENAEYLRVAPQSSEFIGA

[8] = molecular target: Follistatin-related protein 3 (Homo sapiens) (UniProt O95633); experiment: compounds binding follistatin-related protein 3 – biochemical, small-molecule microarray, 635 nm fluorescence, primary screen (AID 1105); conditions: FSTL3 binding, higher = more signal;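 also: score merges emission near 667 nm and signal to noise per printed spot across three slides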
Follistatin-related protein 3 (Homo sapiens), sequence (O95633 whole entry, looked up): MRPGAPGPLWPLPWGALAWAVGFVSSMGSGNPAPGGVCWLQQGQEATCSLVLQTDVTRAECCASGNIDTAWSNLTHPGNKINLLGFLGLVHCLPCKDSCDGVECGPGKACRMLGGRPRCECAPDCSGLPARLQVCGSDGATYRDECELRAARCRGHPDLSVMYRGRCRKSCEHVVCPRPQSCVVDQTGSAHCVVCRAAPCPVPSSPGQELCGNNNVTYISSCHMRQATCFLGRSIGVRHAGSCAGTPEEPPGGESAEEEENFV

[9] = molecular target: Dickkopf-related protein 1 (Homo sapiens) (UniProt O94907); experiment: small molecules binding DKK1 protein – biochemical, small-molecule microarray, 635 nm fluorescence scan, primary screen (AID 1106); conditions: higher = more signal;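 also: score merges emission near 667 nm with signal to noise over three replicate slides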
Dickkopf-related protein 1 (Homo sapiens), sequence (O94907 whole entry, looked up): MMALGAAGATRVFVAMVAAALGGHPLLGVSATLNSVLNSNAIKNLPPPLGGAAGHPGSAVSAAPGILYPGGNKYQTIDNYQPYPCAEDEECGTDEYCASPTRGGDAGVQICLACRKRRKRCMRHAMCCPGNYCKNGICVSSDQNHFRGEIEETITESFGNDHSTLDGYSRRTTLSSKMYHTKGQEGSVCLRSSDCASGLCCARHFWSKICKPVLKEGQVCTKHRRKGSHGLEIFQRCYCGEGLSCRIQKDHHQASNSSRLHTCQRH

[10] = test system: Inhibin beta A chain (activin A); experiment: small molecules binding activin A – biochemical, small-molecule microarray, 635 nm fluorescence scan, primary screen (AID 1107); conditions: INHBA, higher = more signal;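 also: mouse activin A protein probed at 4.33 µg/mL on printed slides; score merges bound-protein fluorescence near 667 nm with spot signal-to-noise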
[11] = test system: Human papillomavirus type 1a protein E7 (residues 44-93); experiment: small molecules binding HPV E7 44-93 – biochemical, small-molecule microarray, residues 44-93, 635 nm fluorescence, primary screen (AID 1108); conditions: fluorescence 635 nm, higher = more signal;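 also: E7 fragment applied at 1 µg/mL in TBST for 1 h at 4 C; score combines spot fluorescence with its signal to noise ratio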
[12] = hepatitis C replication reporter changes, two-sided – Huh7 cells, luciferase reporter, HCV replication inhibitor project, primary screen (AID 1109); conditions: Huh7 HCV replicon luciferase reporter, 48 h; higher = more signal;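 also: huh7 hepatoma cells harbouring a luciferase neomycin HCV replicon reporter; luciferase luminescence as measure of HCV replicon replication; test concentration not given here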
[13] = molecular target: Left-right determination factor 2 (Homo sapiens) (UniProt O00292); experiment: small molecules binding LEFTY2 protein – biochemical, small-molecule microarray, 635 nm fluorescence scan, primary screen (AID 1110); conditions: higher = more signal
Left-right determination factor 2 (Homo sapiens), sequence (O00292 whole entry, looked up): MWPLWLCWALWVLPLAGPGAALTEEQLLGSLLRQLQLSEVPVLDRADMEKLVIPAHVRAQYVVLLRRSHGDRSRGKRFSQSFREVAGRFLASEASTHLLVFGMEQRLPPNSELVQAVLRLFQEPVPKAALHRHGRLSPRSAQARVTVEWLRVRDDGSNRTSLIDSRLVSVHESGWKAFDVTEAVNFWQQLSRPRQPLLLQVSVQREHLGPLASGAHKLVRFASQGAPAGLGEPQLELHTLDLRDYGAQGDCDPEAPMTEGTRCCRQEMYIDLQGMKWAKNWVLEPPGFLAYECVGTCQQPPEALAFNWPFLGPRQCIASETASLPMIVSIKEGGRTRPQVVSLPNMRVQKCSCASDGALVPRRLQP

[14] = molecular target: Calmodulin-1 (Homo sapiens) (UniProt P0DP23); experiment: small molecules binding calmodulin-1 with EGTA – biochemical, small-molecule microarray, Cy5-labelled CALM1, profiling panel (AID 1111); conditions: Cy5-CALM1 binding fluorescence, higher = more signal;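 also: labelled calmodulin applied in Tris saline Tween buffer holding calcium plus EGTA and DTT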
[15] = molecular target: Calmodulin-1 (Homo sapiens) (UniProt P0DP23); experiment: small molecules binding Ca-loaded calmodulin-1 – biochemical, small-molecule microarray, Cy5-labelled CALM1, plus calcium, artefact control for SMM control-protein annotation, profiling panel (AID 1112); conditions: Cy5-CALM1 binding fluorescence, higher = more signal;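 also: score merges spot fluorescence with signal to noise from triplicate slides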
[16] = probe aWnt5a binding to arrayed compounds – biochemical, biotinylated probe, 635/667 nm fluorescence, primary screen (AID 1113); conditions: small-molecule microarray, higher = more signal;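 also: score merges 667 nm fluorescence intensity with signal-to-noise per printed feature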
[17] = probe aShh binding to arrayed compounds – biochemical, biotinylated probe, 635/667 nm fluorescence, primary screen (AID 1114); conditions: small-molecule microarray, higher = more signal;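 also: probe is biotin-labelled aShh protein from a stem cell growth factor screen; measures binding of labelled protein to compounds printed on the slide; score merges feature fluorescence at 667 nm with signal-to-noise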
[18] = probe aNog binding to arrayed compounds – biochemical, biotinylated probe, 635/667 nm fluorescence, primary screen (AID 1115); conditions: small-molecule microarray, higher = more signal;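 also: probe is biotinylated aNog protein used at 0.15 µg/mL for 1 h at 4 C; z-score combines 667 nm fluorescence of each spot with its signal to noise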
[19] = molecular target: Torsin-1A-interacting protein 1 (Homo sapiens) (UniProt Q5JTV8); experiment: compound microarray binding of lysate hLAP1 – cell lysate, small-molecule microarray, COS7 lysate, 635/667 nm fluorescence, primary screen (AID 1116); conditions: 635 nm fluorescence, higher = more signal
Torsin-1A-interacting protein 1 (Homo sapiens), sequence (Q5JTV8 whole entry, looked up): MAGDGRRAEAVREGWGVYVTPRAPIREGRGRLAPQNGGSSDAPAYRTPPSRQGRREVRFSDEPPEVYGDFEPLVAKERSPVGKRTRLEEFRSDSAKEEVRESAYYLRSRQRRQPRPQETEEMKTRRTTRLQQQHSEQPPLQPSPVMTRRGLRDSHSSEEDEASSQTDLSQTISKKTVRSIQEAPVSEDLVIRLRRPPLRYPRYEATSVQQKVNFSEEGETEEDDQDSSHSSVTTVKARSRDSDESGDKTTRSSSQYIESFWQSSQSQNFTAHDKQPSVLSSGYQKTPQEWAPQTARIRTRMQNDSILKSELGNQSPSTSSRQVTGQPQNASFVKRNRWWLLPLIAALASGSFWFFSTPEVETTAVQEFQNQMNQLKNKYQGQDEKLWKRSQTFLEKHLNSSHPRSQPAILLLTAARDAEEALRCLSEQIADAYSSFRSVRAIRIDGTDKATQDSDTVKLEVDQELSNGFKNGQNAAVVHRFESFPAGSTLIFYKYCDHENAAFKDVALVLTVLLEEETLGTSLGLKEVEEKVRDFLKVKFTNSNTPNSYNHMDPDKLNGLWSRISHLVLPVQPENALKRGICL

[20] = molecular target: Alpha-bungarotoxin (Bungarus multicinctus) (UniProt P60615); experiment: compounds binding labelled alpha-BTX control protein – biochemical, small-molecule microarray, Alexa647 label, 635/667 nm fluorescence, artefact control for SMM control protein annotation, profiling panel (AID 1117); conditions: alpha-BTX-A647 binding fluorescence, higher = more signal
Alpha-bungarotoxin (Bungarus multicinctus), sequence (P60615 whole entry, looked up): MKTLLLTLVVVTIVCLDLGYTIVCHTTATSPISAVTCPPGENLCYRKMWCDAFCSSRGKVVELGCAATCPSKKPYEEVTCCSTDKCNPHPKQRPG

| SMILES | composite z-score [1] | composite z-score [2] | composite z-score [3] | z-score [4] | composite z-score [5] | composite z-score [6] | composite z-score [7] | composite z-score [8] | composite z-score [9] | composite z-score [10] | composite z-score [11] | z-score [12] | composite z-score [13] | composite z-score [14] | composite z-score [15] | composite z-score [16] | composite z-score [17] | composite z-score [18] | composite z-score [19] | composite z-score [20] |
| --- | --- | --- | --- | --- | --- | --- | --- | --- | --- | --- | --- | --- | --- | --- | --- | --- | --- | --- | --- | --- |
| CN1C(=O)C2C=CC(C(O)c3cccs3)N(Nc3ccccc3)C2C1=O (stereo not given) | 0.748 | 0.168 | 0.272 | 1.46 (inactive) | 0.765 | 0.0802 | 0.007 | 0.174 | -0.0478 | 0.693 | 0.548 | -0.304 | 0.0032 | 0.041 | -0.591 | 0.211 | 0.265 | 0.0924 | 0.558 | 0.336 |
| COc1cc2c(cc1O)C(C1CC1)N(Cc1cc3c(cc1Br)OCO3)CC2 (stereo not given) | 0.802 | -0.197 | 0.655 | -0.39 (inactive) | -1.02 | -1.26 | -1.12 | -1.35 | -0.948 | -0.13 | 0.0206 | -3.51 | -1.25 | -0.515 | -0.58 | -0.124 | -0.134 | -0.33 | -0.447 | -0.745 |
| Cc1ccc(C(C)CC(O)C2C=CC3C(=O)N(C)C(=O)C3N2NC(=O)OC(C)(C)C)o1 (stereo not given) | 1.07 | 0.202 | 0.0719 | 1.92 (inactive) | 0.803 | 1.29 | 0.96 | 1.3 | 0.837 | -0.0924 | 0.598 | 0.255 | 1.19 | 1.73 | 0.0152 | 0.246 | 0.424 | 0.226 | 1.27 | 1.73 |
| O=C1c2ccccc2[C@@]2(Cc3ccccc3N(CCN3CCOCC3)C2=O)[C@H](c2ccc(CO)cc2)N1Cc1ccccc1 | 0.878 | -0.0074 | 0.278 | -0.765 (inactive) | -0.667 | -1.23 | -1.17 | -0.267 | -0.391 | 0.819 | -0.22 | -0.446 | -0.976 | -0.211 | -0.11 | -0.128 | -0.0709 | -0.5 | 1.01 | 0.175 |
| CCCCN1CC=CC23O[C@@H]4/C=C\CCC(C)OC(=O)C4[C@H]2C(=O)N(CCCCCO)[C@@H]3C1=O (stereo not given in full) | 0.0665 | -0.267 | 0.421 | -0.259 (inactive) | -1.28 | -0.577 | -0.762 | -0.668 | -1.41 | -0.323 | 0.15 | -0.275 | -1.39 | -0.78 | 0.0481 | -0.191 | -0.214 | -0.21 | 1.27 | -1.14 |
